PDI turbidity = inhibitors of human PDI, primary screen, biochemical, turbidity, single point, plate reader. 350,000 compounds, 0.052% hits. PDI insulin aggregation turbidity, A650, 90 min. inhibition, % at 10 µM;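 active = mean inhibition across replicates of 30% or more, whatever share of single replicates reach that level; inconclusive = mean inhibition below 30% while every single replicate reaches 30%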
Target sequence (P07237 whole entry, looked up): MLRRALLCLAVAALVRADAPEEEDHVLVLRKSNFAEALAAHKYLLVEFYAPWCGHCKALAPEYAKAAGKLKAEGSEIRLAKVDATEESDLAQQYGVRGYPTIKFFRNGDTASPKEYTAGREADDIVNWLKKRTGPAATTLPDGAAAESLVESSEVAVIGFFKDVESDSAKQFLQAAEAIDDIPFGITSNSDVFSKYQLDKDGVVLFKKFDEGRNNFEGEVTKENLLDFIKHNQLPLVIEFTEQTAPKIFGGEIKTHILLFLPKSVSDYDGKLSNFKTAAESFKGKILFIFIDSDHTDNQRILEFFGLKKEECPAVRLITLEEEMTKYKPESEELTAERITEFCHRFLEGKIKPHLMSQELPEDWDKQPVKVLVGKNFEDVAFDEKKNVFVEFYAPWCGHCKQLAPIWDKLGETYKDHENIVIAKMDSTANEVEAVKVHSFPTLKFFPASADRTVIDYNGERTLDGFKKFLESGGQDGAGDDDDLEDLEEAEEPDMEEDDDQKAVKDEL
SIRT5 inh = SIRT5 desuccinylase inhibitors, primary screen, biochemical, fluorescence imaging, single point, set 5; NAD-dependent protein deacylase sirtuin-5, mitochondrial (Homo sapiens), Q9NXA8; Purified SirT5, succinyl-peptide AMC, trypsin-coupled fluorescence; inhibition, % at 15 µM; 330,000 compounds, 1.1% hits; AID 652115, 2013; in the data active = inhibition above about 15%; inconclusive = no clear call, values can overlap the other calls
ERp5 block = inhibitors of ERp5-driven insulin aggregation, primary screen, biochemical, turbidity, absorbance 650 nm, single point. 90 min. inhibition, % at 9.99 µM. 350,000 compounds, 0.05% hits;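 active = mean replicate inhibition above about 25%, with every replicate also reaching it, limit read from the data, passing the limit was not always enough; inconclusive = only one of those two criteria met; inactive = neither criterion met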
Rtt109 HAT inh = inhibitors of C. albicans Rtt109/Vps75 HAT, primary screen, biochemical, ThioGlo CoA-SH fluorescence, plate reader. Histone acetyltransferase RTT109 (Candida albicans (strain SC5314 / ATCC MYA-2876)), …. purified Rtt109/Vps75, 4 h. inhibition, % at 34.9 µM. 330,000 compounds, 0.16% hits;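 active = inhibition of at least 50% in every replicate; inconclusive = best replicate reaches 50% inhibition but some replicates fall short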
DENV2 CPE = inhibitors of DENV2 cytopathic effect, primary screen, cell-based, plate reader, single concentration; CPE inhibition, % at 9.99 µM; DENV2-infected cells, cytopathic effect rescue; 350,000 compounds, 1.7% hits; in the data active = CPE inhibition above about 20%, passing the limit was not always enough; inconclusive = no clear call, values can overlap the other calls; tested in BHK-21 cells
Hits are given with their value; – = inactive; ? = inconclusive; · = not tested or not shown; ! = not confirmed by another sample. Shown are actives, neighbours in structure and some others; about 2.3% of the full set was active somewhere.

SMILES	PDI turbidity	SIRT5 inh	ERp5 block	Rtt109 HAT inh	DENV2 CPE
CCN(Cc1ccccc1)S(=O)(=O)c1ccc(C(=O)N(CCCN(C)C)c2nc3cc(C)cc(C)c3s2)cc1	–	–	–	–	78
C[C@H]1CN([C@@H](C)CO)C(=O)c2cc(NC(=O)CCCCCC(=O)Nc3ccccc3N)ccc2O[C@H]1CN(C)Cc1ccc(Cl)c(Cl)c1	·	21.2	–	·	–
Cc1ccc(SCc2c(C(=O)N/N=C/c3ccoc3)nnn2-c2nonc2N)cc1	–	–	–	–	–
COC(=O)CN1C(=O)[C@H]2[C@@H](/C=C/c3ccccc3)N3C(=O)CN(Cc4ccccc4)C(=O)[C@@]3(C)[C@H]2C1=O	–	·	–	–	50
Cc1ccccc1-c1ccc([C@@H]2[C@H](CO)N3CCCCN(C(=O)Nc4cccc(F)c4)C[C@@H]23)cc1	·	–	–	·	38
CC(C)NC(=O)N(C)C[C@H]1OCCCC[C@@H](C)Oc2ccc(NS(=O)(=O)c3ccc(F)cc3)cc2C(=O)N([C@@H](C)CO)C[C@@H]1C	·	–	–	·	–
Cc1ccc(S(=O)(=O)Nc2ccc3c(c2)C(=O)N([C@@H](C)CO)C[C@H](C)[C@H](CN(C)C(=O)c2ccncc2)OCCCC[C@H](C)O3)cc1	·	·	·	·	–
CCc1cc2c(=O)[nH]c(Cc3ccc(OC)cc3)nc2s1	–	–	–	–	–
N#Cc1ccc(-c2ccc([C@H]3[C@@H](CO)N4CCCCN(S(=O)(=O)c5ccccc5)C[C@@H]34)cc2)cc1	·	–	–	·	45.7
COC(=O)[C@H]1[C@H](CO)[C@H]2Cn3c(ccc(C4=CCCCC4)c3=O)[C@H]2N1CC1CCCCC1	·	–	–	·	?
O=C1C2(CCCC13COC(c1ccc(O)cc1)OC3)COC(c1ccc(O)cc1)OC2 (configuration not stated)	·	–	–	·	28
C[C@@H]1CCCCO[C@@H](CN(C)C(=O)Cc2ccccc2)[C@@H](C)CN([C@H](C)CO)C(=O)c2cc(NS(=O)(=O)c3cn(C)cn3)ccc2O1	·	–	–	·	–
COCC(=O)N(C)[C@H]1C[C@H]2c3cc(-c4ccccc4)ccc3CCN2C(=O)[C@H]1[C@H](C)O	–	–	–	–	–
CN(C)C(=O)[C@@H]1[C@@H](CO)[C@@H]2Cn3c(ccc(C4=CCCCC4)c3=O)[C@H]1N2C	·	–	–	·	–
COC(=O)[C@H]1[C@H](CO)[C@H]2Cn3c(ccc(C4=CCCC4)c3=O)[C@H]2N1CC1CCOCC1	·	–	–	·	71
C[C@@H]1CN([C@H](C)CO)C(=O)c2cccc(NS(C)(=O)=O)c2O[C@H]1CN(C)C(=O)Nc1ccccc1	·	–	–	·	–
F[B-](F)(F)c1cnc2ccccc2c1	–	–	–	–	26.2
COc1ccc(OC)c(C(C(=O)NC2CCCCC2)N(C(=O)c2snc(C(N)=O)c2N)c2ccccc2OC)c1 (configuration not stated)	–	–	–	–	–
C[C@@H]1CN([C@H](C)CO)C(=O)CCCn2nncc2CO[C@H]1CN(C)C(=O)Nc1ccc(C(C)(C)C)cc1	·	–	–	·	–
Nc1cc(S(=O)(=O)c2ccc(O)c(N)c2)ccc1O	–	16	–	–	–
COc1ccc(-c2cc3nc(-c4ccccc4)cc(N4CCN(C(=O)c5ccsc5)CC4)n3n2)cc1	–	–	–	·	63
CO[C@H]1CN(C)C(=O)c2cc(NC(=O)CC(F)(F)F)ccc2OC[C@H](C)N(C(=O)C2CCOCC2)C[C@@H]1C	·	–	–	·	27
CCCN1C(C)C(C(=O)OCC)=CN(Cc2ccc(Br)cc2)S1(=O)=O (configuration not stated)	–	32	–	–	–
C[C@@H]1CN([C@@H](C)CO)C(=O)c2cc(Br)cnc2O[C@H]1CN(C)C(=O)C1CCCCC1	–	18!	–	·	–
O=C1C2(CCC13COC(c1ccc(O)cc1)OC3)COC(c1ccc(O)cc1)OC2 (configuration not stated)	–	·	·	–	·
SMILES	PDI turbidity	SIRT5 inh	ERp5 block	Rtt109 HAT inh	DENV2 CPE
CCCC[C@@H]1CNCCN1CCc1cc(C(F)(F)F)cc(C(F)(F)F)c1	–	·	–	–	–
Cc1ccc(NC(=O)CN2CCOCC2)cc1Cl	–	25	–	–	–
N#Cc1cccc(-c2ccc(C3[C@@H]4CN(C(=O)C5CC5)C[C@H]3N4)cc2)c1 (some centres not stated)	·	–	–	·	?
Cc1ccc(S(=O)(=O)N(C)C[C@H]2OCCCC[C@@H](C)Oc3ccc(NS(=O)(=O)c4ccccc4)cc3C(=O)N([C@@H](C)CO)C[C@@H]2C)cc1	·	19	–	·	–
Cc1ccc(C(=O)Nc2ccc(CN3CCCCC3)cc2)c(C)c1	–	–	–	–	35
CCCNC(=O)C[C@H]1CC[C@@H]2[C@H](COC[C@@H](O)CN2C(=O)C2CCOCC2)O1	·	–	–	·	?
CCn1cc(C(=O)O)c(=O)c2cc(F)c(N3CCN(C)CC3)cc21	·	–	–	–	28
CCN(C[C@H]1N[C@H](CO)[C@@H]1c1ccc(-c2ccc(F)cc2)cc1)C(=O)COC	·	–	–	·	44.7
COC(=O)C[C@H]1C[C@H]2c3cc(NS(C)(=O)=O)ccc3O[C@H]2[C@H](CO)O1	·	–	–	·	–
COc1ccc2c3c(n(C)c2c1)[C@H](CO)N(C(=O)C1CCCCC1)CC31CCN(C(=O)Nc2cccc(F)c2)CC1	·	·	·	·	–
Cc1ccccc1NC(=O)c1c(C)nc(SCC(=O)OCc2ccccc2)c(C#N)c1-c1ccc(F)cc1	–	·	–	–	20
C[C@H](NC(=O)C[C@@H]1CC[C@H]2[C@@H](COC[C@H](O)CN2C(=O)Nc2ccccc2)O1)c1ccccc1	·	–	–	·	31
O=c1c2ccccc2c(C=NCc2ccccn2)c(O)n1-c1ccccc1	–	–	–	–	–
CC1CCN(CCOCCOc2ccc(Br)cc2Cl)CC1	–	·	·	–	·

Source: PubChem BioAssay
